MsrA act – activates bovine MsrA enzyme. purified bovine MsrA, absorbance read-out. AID 602163. activation, % at 10.6 µM. 360,000 compounds, 0.3% hits; in the data active = activation above about 7.5%;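 note: 0% = vehicle and 100% = reference activator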
EBNA-1 inh – blocks EBNA-1 binding to DNA. inhibition, % at 14.8 µM. EBNA-1 DNA binding, fluorescence polarization. 300,000 compounds, 0.34% hits; in the data active = inhibition above about 28%
PP5 primary – inhibitors of human protein phosphatase 5 (PP5); purified PP5c, OMFP substrate fluorescence; inhibition, % at 6.7 µM; 320,000 compounds, 0.18% hits; AID 1987;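 active = inhibition above the campaign's mean inhibition across all tested compounds plus 3 SD, cut at about 9.5% in these data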;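 note: 0% = DMSO only and 100% = 100 µM cantharidin control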
PP1 counter – blocks human PP1-alpha phosphatase, a PP5 counter-screen | P62136 | purified PP1alpha, OMFP fluorescence | inhibition, % at 6.7 µM | 320,000 compounds, 0.9% hits;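 active = inhibition above the mean inhibition of all tested compounds plus 3 SD, computed separately for each screening campaign, cut at about 15% in these data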
Target sequence (P62136 whole entry, looked up): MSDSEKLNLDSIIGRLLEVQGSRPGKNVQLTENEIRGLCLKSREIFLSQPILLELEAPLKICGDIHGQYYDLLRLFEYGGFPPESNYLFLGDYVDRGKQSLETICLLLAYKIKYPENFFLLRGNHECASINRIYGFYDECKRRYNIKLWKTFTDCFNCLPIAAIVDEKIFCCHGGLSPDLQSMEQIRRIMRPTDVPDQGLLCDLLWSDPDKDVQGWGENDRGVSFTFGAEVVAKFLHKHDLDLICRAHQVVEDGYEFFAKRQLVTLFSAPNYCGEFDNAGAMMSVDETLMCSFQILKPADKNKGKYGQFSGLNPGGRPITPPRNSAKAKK
MsrA inh – inhibitors of bovine MsrA. purified bovine MsrA, absorbance read-out. inhibition, % at 15.5 µM. 360,000 compounds, 0.75% hits; in the data active = inhibition above about 4.5%;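 note: 0% = vehicle wells with enzyme and 100% = reference inhibitor wells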
ZTA counter – blocks Epstein-Barr virus ZTA, an EBNA-1 counter-screen; AID 2234; ZTA-DNA binding, fluorescence polarization; 320,000 compounds, 0.15% hits; inhibition, % at 11 µM; in the data active = inhibition above about 33%
Target sequence (P03206 whole entry, looked up): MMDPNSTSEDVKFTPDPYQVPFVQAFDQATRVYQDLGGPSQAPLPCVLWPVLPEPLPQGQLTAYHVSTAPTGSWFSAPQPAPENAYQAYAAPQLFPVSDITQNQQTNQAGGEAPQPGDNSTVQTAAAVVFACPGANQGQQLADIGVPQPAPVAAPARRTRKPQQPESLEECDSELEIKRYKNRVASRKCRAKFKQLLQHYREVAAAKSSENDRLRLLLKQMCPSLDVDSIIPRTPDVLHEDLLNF
PP1 confirm – human PP1 phosphatase inhibition, confirmation | shares compounds with PP1 counter | purified PP1alpha, OMFP substrate fluorescence | inhibition, % at 6.7 µM | 1,900 compounds, 52% hits | AID 2358;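 active = mean PP1 inhibition above a set limit taken from the earlier primary screen, cut at about 15% in these data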
PP5 inh counter – PP5 phosphatase inhibition, counter-screen for PP1 inhibitors | shares compounds with PP1 counter | purified PP5c, OMFP fluorescence | inhibition, % at 6.7 µM | 1,900 compounds, 4% hits | AID 2360;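 active = mean PP5 inhibition over triplicate wells above about 9.5% taken from the earlier PP1 screen, limit read from the data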
The depositor's hits bear a star; x = no result shown. Rows were chosen to be rich in hits. Some 2.3% of all compounds tested hit in one or more screens of this group.

SMILES | MsrA act | EBNA-1 inh | PP5 primary | PP1 counter | MsrA inh | ZTA counter | PP1 confirm | PP5 inh counter
COC(=O)C1=C(C)N(Cc2ccccc2)C(=NCc2cccc(C(F)(F)F)c2)N[C@H]1c1cccc(F)c1 | -6 | 5 | 5 | 18* | -1 | -8 | -4 | 3
COc1cc([N+](=O)[O-])cc(/C=N/NC(=O)c2ccc(NC(=O)c3ccc(C)cc3)cc2)c1O | -4 | x | x | x | 0 | x | x | x
Cc1cc(/C=C2\SC(=Nc3ccccc3)NC2=O)c(C)n1-c1ccc(S(N)(=O)=O)cc1 | -15 | -9 | 4 | 18* | 1 | -10 | 7 | 0
O=C(C1CCN(Cc2cn[nH]c2-c2ccc(F)cc2F)CC1)N1CCOCC1 | 0 | 6 | 0 | 43* | 2 | 13 | -3 | -1
Clc1cccc(CSc2ccc(-c3ccco3)nn2)c1 | 2 | -10 | 0 | 0 | 0 | 9 | x | x
O=C(CSc1nnc(-c2ccc(F)cc2)c2ccccc12)Nc1ccccc1 | -2 | 10 | 5 | 15 | 2 | -21 | x | x
COC(=O)C1=C(C)N(Cc2ccc(C(F)(F)F)cc2)C(=NCc2ccccc2)NC1c1ccccc1 (stereo unspecified) | x | x | x | x | -3 | x | x | x
COc1cccc(/C=N/NC(=O)c2cc3c(OC)cccc3[nH]2)c1O | -3 | 11 | 2 | 8 | 1 | 24 | x | x
O=C(O)C1C2CCC(O2)C1C(=O)Nc1ccc(F)c(Cl)c1 (stereo unspecified) | -3 | -3 | 71* | 66* | 0 | 2 | 10 | 19*
COc1ccc(/C=N/N2C(=O)CSC2=S)cc1Br | -6 | 4 | -1 | 25* | 0 | -5 | 22* | 1
COc1ccccc1NC(=O)CSc1sc2c(O)cc(=O)[nH]c2c1C#N | -4 | -5 | -1 | 20* | 0 | -10 | 0 | -2
O=C1N[C@@H](Cc2ccccc2)C(=O)N2[C@H]1C[C@]1([C@]34C[C@H]5C(=O)N[C@@H](Cc6ccccc6)C(=O)N5[C@H]3N(S(=O)(=O)c3ccccc3)c3ccccc34)c3ccccc3N(S(=O)(=O)c3ccccc3)[C@H]21 | -2 | 9 | 1 | 30* | 1 | 5 | 23* | -4
CCCCCCCCCCOC(=O)Cn1c(COc2ccccc2OC)[n+](C)c2ccccc21 | -3 | 2 | 1 | 34* | 0 | 9 | 1 | 2
CC(Oc1cccc(Cl)c1)C(=O)Nc1nc(-c2ccccn2)cs1 (stereo unspecified) | -4 | -10 | 7 | 30* | -1 | -7 | 36* | 2
Cc1c([N+](=O)[O-])cc(S(=O)(=O)Nc2ccc(-c3ccc(N4CCCC4)nn3)cc2)cc1[N+](=O)[O-] | -1 | 12 | 2 | 19* | 0 | 1 | 21* | -3
CC1CCC(NC(=O)c2cccc(S(=O)(=O)N3CCN(c4ccccc4)CC3)c2)CC1 (stereo unspecified) | -2 | 3 | 0 | -5 | 1 | 4 | x | x
O=c1cc(-c2ccco2)nc(SCc2cccc(Cl)c2)[nH]1 | -13 | -13 | 2 | 18* | 0 | -3 | 12 | 1
Cc1ccccc1OCCCN1C(=O)C(=O)c2cccc(C)c21 | 1 | 12 | 1 | 21* | -1 | -6 | 11 | 2
O=C1N/C(=C/c2ccc(N3CCCC3)cc2)C(=O)N1c1ccccc1 | 2 | -17 | 4 | 23* | 0 | -14 | 11 | -3
CCn1cc(C(=O)O)c(=O)c2cc(F)c(N3CCN(C(=S)Nc4ccccc4OC)CC3)cc21 | -3 | -1 | 2 | 25* | 0 | -13 | 15 | -4
Cc1ccc(-c2nc3ccccc3o2)cc1NC(=O)Cc1cccs1 | -2 | -6 | 2 | 1 | 0 | 2 | x | x
CCOC(=O)N(C)C[C@H]1OCc2cnnn2CCCC(=O)N([C@H](C)CO)C[C@@H]1C | x | x | x | x | 1 | x | x | x
Cc1ccc(C(=O)OCc2nnc(-c3ccccc3)o2)s1 | -5 | 12 | -3 | -2 | 1 | 8 | x | x
Cc1ccc2nc(-c3ccc(NC(=O)CCN4C(=O)c5ccccc5C4=O)cc3)sc2c1 | -13 | -14 | -1 | -4 | 1 | -8 | x | x
Cc1c(CCOC(=O)CC23CC4CC(CC(C4)C2)C3)sc[n+]1CC(=O)c1ccccc1 | 0 | -16 | -2 | 26* | 2 | 0 | -5 | -1
SMILES | MsrA act | EBNA-1 inh | PP5 primary | PP1 counter | MsrA inh | ZTA counter | PP1 confirm | PP5 inh counter
O=C(Nc1nc(-c2ccccn2)cs1)c1ncc(Cl)c(Cl)c1Cl | -1 | 1 | 2 | 37* | 0 | -10 | 41* | 1
CC(=C1N=C(c2ccccc2)OC1=O)c1cccs1 | x | x | x | x | 0 | x | x | x
O=C(O)CSCC(=O)N(Cc1ccccc1)c1nc(-c2ccccc2)c(-c2ccccc2)s1 | -4 | -17 | 6 | 26* | 0 | -1 | 19* | -1
Cc1ccc2nc(N3C(=O)C(O)=C(C(=O)c4ccc(C)o4)C3c3cccc(O)c3)sc2c1 (stereo unspecified) | -3 | 10 | 2 | 25* | 1 | 13 | 27* | 9.7*
Cn1cc(/C=N/NC(=O)c2ccc(C#N)cc2F)c2ccccc21 | -3 | 0 | 2 | -3 | 3 | -18 | x | x
C[C@@H]1CN([C@H](C)CO)C(=O)c2cc(NS(=O)(=O)c3ccccc3)ccc2O[C@@H](C)CCCCO[C@@H]1CN(C)Cc1ccc(Cl)c(Cl)c1 | x | x | x | x | 3 | x | x | x
Nc1ncnc(Nc2ccccc2Cl)n1 | -3 | 0 | 1 | 1 | 0 | 1 | x | x
O=C(NC1CCCC1)C(c1cccs1)N(C(=O)c1csnn1)c1ccccc1F (stereo unspecified) | 0 | 14 | 1 | 2 | 0 | 14 | x | x
CC[n+]1c(/C=C/Nc2ccccc2)sc2ccccc21 | -12 | -11 | 3 | 0 | 1 | -13 | x | x
CC(C)(C)S(=O)N1Cc2cc(=O)n(Cc3ccccc3)c(CCO)c2[C@H]1CCO (stereo partly specified) | 0 | x | x | x | 2 | x | x | x
CN(Cc1ccccc1)S(=O)(=O)c1ccc(C(=O)Nc2nnc(C3CC3)o2)cc1 | -1 | 10 | 2 | 36* | x | -1 | 31* | 0
O=C(NCc1ccccc1)c1nc2c(nnn2Cc2cccc(Cl)c2)c(=O)[nH]1 | -2 | 10 | -3 | 21* | 0 | 18 | 14 | -3
O=C(CCCOc1ccccc1)Nc1cccc(S(=O)(=O)N2CCCCCC2)c1 | 0 | x | 4 | 2 | 0 | -5 | x | x
Cc1cnc(C(=O)Nc2ccc(S(=O)(=O)NCC(C)C)cc2)cn1 | -1 | 4 | 0 | -1 | 1 | -8 | x | x
COc1ccc(-c2csc(NC(=O)CCN3C(=O)C4CC=CCC4C3=O)n2)cc1OC (stereo unspecified) | -2 | -3 | 6 | 26* | 0 | -7 | -4 | -2
COCCn1c(=NC(=O)c2cccs2)sc2cc(NC(C)=O)ccc21 | -7 | 19 | -2 | 19* | 3 | 8 | -1 | -3
Cc1cccc(C)c1Nc1nnc(SCC(=O)c2ccc(Br)s2)s1 | -4 | 3 | 2 | 5 | 1 | -7 | x | x

Source: PubChem BioAssay (The Scripps Research Institute Molecular Screening Center)
